Design in all cases: scale not given: direction of the effect not stated beside the values
Test [1] concerns the target Protein translocase subunit SecA (Escherichia coli (strain K12)) (UniProt P10408). In words: Assay to Identify E. coli SecA ATPase Inhibitors. It is filed as functional. The note with it: 30 µM.
The target in test [2] is T1, Ubiquitin-activating enzyme e1, putative (Leishmania donovani (strain BPK282A1)) (UniProt E9BSI1).
T1 sequence (whole entry): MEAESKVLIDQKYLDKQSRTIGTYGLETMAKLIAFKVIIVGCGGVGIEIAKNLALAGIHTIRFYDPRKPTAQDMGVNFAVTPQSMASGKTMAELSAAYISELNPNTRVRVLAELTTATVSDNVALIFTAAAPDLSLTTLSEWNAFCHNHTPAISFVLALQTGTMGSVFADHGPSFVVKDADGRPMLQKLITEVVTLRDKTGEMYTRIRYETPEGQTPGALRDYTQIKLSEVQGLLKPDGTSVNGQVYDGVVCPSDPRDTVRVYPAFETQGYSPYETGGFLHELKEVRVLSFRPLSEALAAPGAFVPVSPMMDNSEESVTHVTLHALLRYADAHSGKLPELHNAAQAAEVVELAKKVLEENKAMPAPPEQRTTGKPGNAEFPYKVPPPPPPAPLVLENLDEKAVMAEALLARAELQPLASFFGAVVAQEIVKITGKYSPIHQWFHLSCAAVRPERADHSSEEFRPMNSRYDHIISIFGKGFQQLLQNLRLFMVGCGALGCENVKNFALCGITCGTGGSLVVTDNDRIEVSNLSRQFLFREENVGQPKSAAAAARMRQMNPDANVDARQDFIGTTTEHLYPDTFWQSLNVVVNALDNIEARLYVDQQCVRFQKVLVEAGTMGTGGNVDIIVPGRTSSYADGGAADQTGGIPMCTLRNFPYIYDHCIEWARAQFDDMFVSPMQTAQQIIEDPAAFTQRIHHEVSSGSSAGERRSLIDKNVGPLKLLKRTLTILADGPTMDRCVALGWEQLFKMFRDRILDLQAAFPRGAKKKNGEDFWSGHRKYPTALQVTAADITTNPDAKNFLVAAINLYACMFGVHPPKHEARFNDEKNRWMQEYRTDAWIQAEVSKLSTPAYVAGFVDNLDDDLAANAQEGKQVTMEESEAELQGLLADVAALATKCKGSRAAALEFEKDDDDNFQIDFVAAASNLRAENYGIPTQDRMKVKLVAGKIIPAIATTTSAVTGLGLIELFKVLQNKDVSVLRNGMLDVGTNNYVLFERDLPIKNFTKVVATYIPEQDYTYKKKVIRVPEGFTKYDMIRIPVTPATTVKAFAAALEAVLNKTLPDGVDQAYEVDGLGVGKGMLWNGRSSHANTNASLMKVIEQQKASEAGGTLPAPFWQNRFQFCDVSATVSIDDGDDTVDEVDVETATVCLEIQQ
Nature of the test: Leishmania donovani Ubiquitin Activating Enzyme (LdE1). The note with it: 30 µM. Type of test: functional.

Test [3] deals with Sialic acid-binding Ig-like lectin 9 (Homo sapiens) (UniProt Q9Y336). Nature of the test: Hs-Siglec9 ALPHAscreen SOP 20170721. Particulars: 10 µM. A general note: Alpha assays give light when donor and acceptor beads are brought close together.
Chain of Sialic acid-binding Ig-like lectin 9 (Homo sapiens) (Q9Y336 whole entry): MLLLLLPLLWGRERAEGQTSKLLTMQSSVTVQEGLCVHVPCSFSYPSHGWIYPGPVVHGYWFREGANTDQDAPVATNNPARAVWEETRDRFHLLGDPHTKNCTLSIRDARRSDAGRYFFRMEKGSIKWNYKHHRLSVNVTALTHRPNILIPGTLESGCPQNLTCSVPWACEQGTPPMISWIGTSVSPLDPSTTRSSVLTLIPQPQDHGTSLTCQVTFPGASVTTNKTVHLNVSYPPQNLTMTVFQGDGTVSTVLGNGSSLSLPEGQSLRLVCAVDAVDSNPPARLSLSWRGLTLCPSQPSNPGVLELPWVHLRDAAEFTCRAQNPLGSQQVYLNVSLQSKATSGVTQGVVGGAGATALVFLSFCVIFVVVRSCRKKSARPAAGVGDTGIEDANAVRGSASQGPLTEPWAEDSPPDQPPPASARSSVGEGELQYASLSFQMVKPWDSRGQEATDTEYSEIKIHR
For a further test, the system named is Trypanosoma cruzi. In words: Trypanosoma cruzi phosphomannomutase and mannose-1-phosphate guanylyltransferase assay. It is filed as functional. The note with it: 10 µM.
Test [4] deals with T2, Arginase-2, mitochondrial (Homo sapiens) (UniProt P78540).
T2 sequence (whole entry): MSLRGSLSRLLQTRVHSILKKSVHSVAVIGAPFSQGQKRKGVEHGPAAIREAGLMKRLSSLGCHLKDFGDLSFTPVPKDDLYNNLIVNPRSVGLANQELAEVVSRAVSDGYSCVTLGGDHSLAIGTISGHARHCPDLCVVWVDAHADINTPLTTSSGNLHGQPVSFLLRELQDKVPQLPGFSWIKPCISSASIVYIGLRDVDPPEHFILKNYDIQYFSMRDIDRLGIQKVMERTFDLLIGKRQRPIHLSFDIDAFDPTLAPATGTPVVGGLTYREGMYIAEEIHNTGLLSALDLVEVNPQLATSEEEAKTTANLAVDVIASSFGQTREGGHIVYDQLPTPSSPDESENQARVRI
Nature of the test: in vitro enzyme assay to detect the production of urea directly proportional to the activity of Arginase II. Further: in the data most compounds retested in dose-response had high values. It is filed as functional.

The target in test [5] is T3, Proteasome subunit beta (Trypanosoma cruzi) (UniProt O96673).
T3 sequence (whole entry): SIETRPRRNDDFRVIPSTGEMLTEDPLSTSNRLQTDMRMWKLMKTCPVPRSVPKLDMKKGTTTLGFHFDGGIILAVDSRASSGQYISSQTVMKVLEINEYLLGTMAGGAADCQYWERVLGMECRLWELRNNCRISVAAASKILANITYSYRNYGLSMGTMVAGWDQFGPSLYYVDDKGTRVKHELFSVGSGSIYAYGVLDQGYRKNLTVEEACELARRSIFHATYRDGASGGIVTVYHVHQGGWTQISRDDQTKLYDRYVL
In words: Trypanosoma cruzi proteasome chymotrypsin-like activity (TcProtChymo) assay. Further: in the data most compounds retested in dose-response had high values. Type of test: functional. Particulars: 9.37 µM.

The species entered for another test is Homo sapiens. Nature of the test: To identify inhibition of the IFN signalling (Jak-Stat) pathway via expression of an eGFP reporter gene under the control of an IFN-stimulated response element (ISRE) containing MxA promoter. Type of test: functional. The note with it: 30 µM. On the technique in general: In a reporter assay the amount or activity of a reporter protein is the signal.

Test [6] concerns the target T4, Tyrosyl-tRNA synthetase, putative (Trypanosoma cruzi (strain CL Brener)) (UniProt Q4DSP6).
T4 sequence (whole entry): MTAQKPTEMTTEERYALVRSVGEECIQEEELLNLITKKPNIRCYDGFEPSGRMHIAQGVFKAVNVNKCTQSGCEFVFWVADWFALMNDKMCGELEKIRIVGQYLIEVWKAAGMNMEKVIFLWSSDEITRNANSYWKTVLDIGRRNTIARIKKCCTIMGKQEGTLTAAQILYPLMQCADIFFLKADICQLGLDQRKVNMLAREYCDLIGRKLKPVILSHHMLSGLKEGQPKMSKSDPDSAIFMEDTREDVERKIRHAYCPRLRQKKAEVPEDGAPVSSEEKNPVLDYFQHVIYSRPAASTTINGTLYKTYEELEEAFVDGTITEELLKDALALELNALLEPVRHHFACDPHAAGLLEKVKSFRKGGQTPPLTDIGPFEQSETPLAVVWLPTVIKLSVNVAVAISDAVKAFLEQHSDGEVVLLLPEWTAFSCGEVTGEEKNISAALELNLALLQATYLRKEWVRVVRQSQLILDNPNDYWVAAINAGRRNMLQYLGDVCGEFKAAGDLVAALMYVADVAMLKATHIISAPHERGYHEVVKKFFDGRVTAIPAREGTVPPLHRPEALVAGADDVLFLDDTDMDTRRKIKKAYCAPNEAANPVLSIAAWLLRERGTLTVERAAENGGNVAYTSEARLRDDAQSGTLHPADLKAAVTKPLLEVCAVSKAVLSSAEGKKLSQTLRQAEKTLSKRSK
Nature of the test: Trypanosoma cruzi tyrosyl tRNA synthetase (TcYRS) _High Tyrosine SOP. Further: in the data most compounds retested in dose-response had high values. Type of test: functional. Particulars: 30 µM.

Test [7] addresses T4, Tyrosyl-tRNA synthetase, putative (Trypanosoma cruzi (strain CL Brener)). Nature of the test: Trypanosoma cruzi tyrosyl tRNA synthetase (TcYRS) SOP. The note with it: 30 µM. Type of test: functional.
The target of test [8] is Chromo domain-containing protein 1 (Saccharomyces cerevisiae (strain ATCC 204508 / S288c) (Baker's yeast)) (UniProt P32657). Nature of the test: ScCHD-1 Enzyme Inhibition Assay. Further: in the data most compounds retested in dose-response had high values. Type of test: functional. The note with it: 30 µM.
Chain of Chromo domain-containing protein 1 (Saccharomyces cerevisiae (strain ATCC 204508 / S288c) (Baker's yeast)) (P32657 whole entry, the tested form may be a part): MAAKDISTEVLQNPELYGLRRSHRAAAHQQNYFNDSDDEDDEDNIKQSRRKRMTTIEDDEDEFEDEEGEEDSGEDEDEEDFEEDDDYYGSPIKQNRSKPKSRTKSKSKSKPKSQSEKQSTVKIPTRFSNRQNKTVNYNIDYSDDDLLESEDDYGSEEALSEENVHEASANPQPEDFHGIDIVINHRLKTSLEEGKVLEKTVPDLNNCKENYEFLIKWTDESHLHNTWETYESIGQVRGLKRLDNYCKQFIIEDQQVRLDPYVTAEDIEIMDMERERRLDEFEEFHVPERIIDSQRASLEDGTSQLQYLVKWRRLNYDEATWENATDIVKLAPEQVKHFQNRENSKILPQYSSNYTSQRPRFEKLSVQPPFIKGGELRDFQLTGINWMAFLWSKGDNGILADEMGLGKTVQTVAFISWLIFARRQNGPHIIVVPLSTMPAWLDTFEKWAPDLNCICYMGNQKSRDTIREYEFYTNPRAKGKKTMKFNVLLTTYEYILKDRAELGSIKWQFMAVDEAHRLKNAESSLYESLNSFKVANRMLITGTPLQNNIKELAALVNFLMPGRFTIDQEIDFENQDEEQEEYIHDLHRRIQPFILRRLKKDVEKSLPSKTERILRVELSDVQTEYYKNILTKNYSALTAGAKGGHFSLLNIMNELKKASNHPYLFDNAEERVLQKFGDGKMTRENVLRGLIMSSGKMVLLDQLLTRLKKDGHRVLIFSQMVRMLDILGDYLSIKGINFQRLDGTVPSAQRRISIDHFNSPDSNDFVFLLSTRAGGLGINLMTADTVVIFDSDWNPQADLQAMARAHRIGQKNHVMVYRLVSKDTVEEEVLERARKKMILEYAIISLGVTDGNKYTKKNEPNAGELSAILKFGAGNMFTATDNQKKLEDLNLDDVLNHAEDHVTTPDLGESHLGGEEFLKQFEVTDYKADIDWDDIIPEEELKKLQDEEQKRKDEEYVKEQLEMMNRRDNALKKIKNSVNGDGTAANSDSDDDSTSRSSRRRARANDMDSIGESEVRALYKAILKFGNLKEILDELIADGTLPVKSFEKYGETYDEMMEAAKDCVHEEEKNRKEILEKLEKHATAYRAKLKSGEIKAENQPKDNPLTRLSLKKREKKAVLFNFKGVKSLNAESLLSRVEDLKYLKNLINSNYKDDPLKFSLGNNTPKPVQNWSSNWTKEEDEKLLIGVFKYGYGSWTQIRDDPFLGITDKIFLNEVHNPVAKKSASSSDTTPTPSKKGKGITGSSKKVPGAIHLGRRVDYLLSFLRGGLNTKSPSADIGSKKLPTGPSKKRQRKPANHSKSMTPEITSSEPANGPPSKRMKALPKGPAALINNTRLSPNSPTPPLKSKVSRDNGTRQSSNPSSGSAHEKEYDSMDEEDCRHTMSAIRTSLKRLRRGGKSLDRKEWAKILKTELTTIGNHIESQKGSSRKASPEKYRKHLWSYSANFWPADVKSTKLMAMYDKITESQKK
The test system of a further test is N/A. In words: Trypanosoma cruzi proteasome luciferase counter-screen. The note with it: 9.37 µM. Type of test: functional. In general terms: The purpose of a counterscreen is to sort out artefacts and off-target activity.

Values joined by “and” are separate entries in the source; they are usually repeats but may differ in a detail not shown here. Equal entries are not always repeated. For some assays here: Measured potencies and affinities stand elsewhere.

We go through 9 molecules from ChEMBL document CHEMBL3988442, “University of Dundee, Small-Polar-MMV Screening Library” (2021).

Chain of Protein translocase subunit SecA (Escherichia coli (strain K12)) (P10408 whole entry): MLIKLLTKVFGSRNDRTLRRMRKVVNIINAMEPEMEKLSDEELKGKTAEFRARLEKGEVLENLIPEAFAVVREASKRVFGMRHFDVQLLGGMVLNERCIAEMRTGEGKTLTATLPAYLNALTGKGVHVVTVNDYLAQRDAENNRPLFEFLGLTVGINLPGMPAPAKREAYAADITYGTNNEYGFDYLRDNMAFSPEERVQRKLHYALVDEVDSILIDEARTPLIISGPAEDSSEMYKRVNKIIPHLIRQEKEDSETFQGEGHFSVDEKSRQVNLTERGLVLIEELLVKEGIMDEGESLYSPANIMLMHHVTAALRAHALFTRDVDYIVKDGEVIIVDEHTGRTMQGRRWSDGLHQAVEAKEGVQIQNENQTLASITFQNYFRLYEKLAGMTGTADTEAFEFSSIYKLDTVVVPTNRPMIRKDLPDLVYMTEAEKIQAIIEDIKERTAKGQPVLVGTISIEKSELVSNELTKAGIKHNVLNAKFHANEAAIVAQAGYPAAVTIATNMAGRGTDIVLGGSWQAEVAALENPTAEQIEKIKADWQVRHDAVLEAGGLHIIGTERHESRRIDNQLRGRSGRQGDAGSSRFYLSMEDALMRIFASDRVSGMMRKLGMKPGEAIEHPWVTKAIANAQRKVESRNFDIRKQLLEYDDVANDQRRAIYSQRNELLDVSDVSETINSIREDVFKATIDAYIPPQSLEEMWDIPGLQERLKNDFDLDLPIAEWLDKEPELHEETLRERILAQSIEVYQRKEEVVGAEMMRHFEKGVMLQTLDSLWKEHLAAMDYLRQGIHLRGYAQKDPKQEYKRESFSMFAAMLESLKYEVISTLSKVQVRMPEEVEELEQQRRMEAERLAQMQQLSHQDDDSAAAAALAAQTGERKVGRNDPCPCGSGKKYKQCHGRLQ

As to `CN(Cc1cn2ccccc2c1C#N)C1CCCN(c2cccnn2)C1` (stereo not given), the Percent Effect is -1.94% in test [1]; -15.6% in test [2]; 10.5% in [3]; 1.31% with Trypanosoma cruzi; -3.07% in test [4] (33.3 µM); 13.7% in test [5]. Besides, the Percent Effect in the test listed under Homo sapiens was 6.2%; in test [6], 13.7%; in test [7] it was 9.41%; in [8], -7.9%.

With `CNc1ccc(CC2CCCN(C(=O)c3cnc(C)nc3)C2)nn1` (stereo not given), the Percent Effect is 0.212% in [1]; 12% in test [2]; -9.66% in test [3]; -0.197% in the test with Trypanosoma cruzi; 4.87% in test [4] (33.3 µM); 17.1% in test [5]. Moreover, the Percent Effect in the test listed under Homo sapiens is 12.2%; in test [6], 5.29%; in test [7], 12.5%; in test [8], -20.6%.

In the case of `Cc1ccc(C)c(C(C(=O)O)N2CCCN(Cc3ccccn3)CC2)c1` (stereo not given), the Percent Effect in test [1] is -6.39%; in test [2] it was 5.41%; in test [3], 1.19%; in the test with Trypanosoma cruzi it was -2.23%; in test [4] (30 µM) it was 0.54%; in [4] (33.3 µM) it was 4.54%. For the same molecule, the Percent Effect in test [5] is 16.3%; in the test filed under Homo sapiens, 23.2%; in [6], 6.92%; in test [7] it was 14.6%; in test [8] it was -4.84%.

Take `c1ccc(-c2ccc(C3CNCCO3)nc2)cc1` (stereo not given): the Percent Effect in test [1] was -1.91%; in test [2] it was 14.7%; in [3] it was -4.38%; in the test with Trypanosoma cruzi, -2.37%; in [4] (33.3 µM) it was -3.1%; in test [5], 41% and 49.8% and 42.6%. The Percent Effect in the test on N/A was 18% and 21%; in the test listed under Homo sapiens, -23.6%; in test [6] it was 3.17%; in test [7], 7.5%; in [8], -25.7%.

On to `COCc1noc(-c2ccc(N3CCCCC3CO)nc2)n1` (stereo not given), for which the Percent Effect in [1] was -2.04%; in test [2] it was -5.41%; in test [3], 7.35%; in the test with Trypanosoma cruzi it was -0.485%; in test [4] (33.3 µM), 6.64%; in [5], 62% and 48.5% and 57.3%. The Percent Effect in the test on N/A is 26.9%; in the test listed under Homo sapiens it was 2.19%; in test [6] it was 0.532%; in [7] it was 0%; in test [8], -0.226%.

For `O=C(NCCCN1CCOCC1)c1ccn(-c2ccc3ccccn23)n1`, the Percent Effect in test [1] was -0.779%; in test [2] it was 6.49%; in test [3], 1.13%; in the test on Trypanosoma cruzi it was -2.43%; in [4] (33.3 µM) it was -4.05%; in test [5], 30.3% and 30.6% and 42.5%. Moreover, the Percent Effect was 15% and 12% with N/A; 5.6% in the test listed under Homo sapiens; 8.95% in test [6]; 7.69% in test [7]; 1.74% in test [8].

With `Cc1nc(C2CCCN(C(=O)COCc3ccccc3Cl)C2)no1` (stereo not given), the Percent Effect in test [1] is 1.44%; in test [2], -8%; in test [3], 4.56%; in the test on Trypanosoma cruzi it was -1.81%; in test [4] (33.3 µM) it was 6.21%; in test [5], -7.72%. The Percent Effect in the test filed under Homo sapiens was 10.8%; in test [6] it was -1.58%; in test [7], -5.13%; in test [8] it was 3.49%.

Consider `COc1ccc2c(c1)OCC(CNC(=O)c1ccc(=O)n(C)c1)C2` (stereo not given), for which the Percent Effect is -9.07% in test [1]; -2.7% in [2]; 20.7% in test [3]; 5.72% with Trypanosoma cruzi; -5.95% in test [4] (30 µM); 17.8% in test [4] (33.3 µM). Also, the Percent Effect in test [5] was 12.5%; in the test filed under Homo sapiens it was 9.66%; in test [6], 4.79%; in [7] it was 9.76%; in test [8], 0.784%.

For `CC(Cn1cccn1)NC(=O)N1CCN(Cc2cccnc2)CC1` (stereo not given), the Percent Effect was -6.34% in [1]; 7.79% in test [2]; 1.46% in test [3]; 1.87% with Trypanosoma cruzi; -1.02% in [4] (33.3 µM); 11.2% in test [5]. For the same molecule, the Percent Effect in the test listed under Homo sapiens is -5.12%; in test [6] it was 5.88%; in test [7], 23.5%; in test [8], -16.2%.
